Source: PubChem BioAssay
Calls of active or inactive are those of the source.

How the values were obtained:
[1] = probe aNog binding to arrayed compounds – biochemical, biotinylated probe, 635/667 nm fluorescence, primary screen (AID 1115); conditions: small-molecule microarray, higher = more signal;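 also: probe is biotinylated aNog protein used at 0.15 µg/mL for 1 h at 4 C; z-score combines 667 nm fluorescence of each spot with its signal to noise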
[2] = molecular target: Torsin-1A-interacting protein 1 (Homo sapiens) (UniProt Q5JTV8); assay: compound microarray binding of lysate hLAP1 – cell lysate, small-molecule microarray, COS7 lysate, 635/667 nm fluorescence, primary screen (AID 1116); conditions: 635 nm fluorescence, higher = more signal
Sequence of Torsin-1A-interacting protein 1 (Homo sapiens) (Q5JTV8 whole entry, looked up): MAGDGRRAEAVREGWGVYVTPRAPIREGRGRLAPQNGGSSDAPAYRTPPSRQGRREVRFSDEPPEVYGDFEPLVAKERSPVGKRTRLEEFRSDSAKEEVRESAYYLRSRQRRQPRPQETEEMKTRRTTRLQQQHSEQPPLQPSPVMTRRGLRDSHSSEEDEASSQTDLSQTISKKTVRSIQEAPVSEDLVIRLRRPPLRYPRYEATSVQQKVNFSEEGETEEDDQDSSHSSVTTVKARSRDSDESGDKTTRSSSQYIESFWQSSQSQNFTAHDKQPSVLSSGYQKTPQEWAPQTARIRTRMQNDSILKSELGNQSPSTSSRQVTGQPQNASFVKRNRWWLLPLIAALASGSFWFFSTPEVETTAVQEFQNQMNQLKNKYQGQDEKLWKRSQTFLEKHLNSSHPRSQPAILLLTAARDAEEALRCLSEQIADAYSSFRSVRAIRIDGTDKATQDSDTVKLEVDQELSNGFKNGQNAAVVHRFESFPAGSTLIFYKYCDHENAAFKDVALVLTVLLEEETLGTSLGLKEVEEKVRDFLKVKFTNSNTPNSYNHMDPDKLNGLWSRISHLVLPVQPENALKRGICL

Albumin (Bos taurus) = Albumin (Bos taurus) (UniProt P02769); assay: compounds binding labelled BSA control protein – biochemical, small-molecule microarray, Alexa647 label, 635/667 nm fluorescence, artefact control for SMM control protein annotation, profiling panel (AID 1118); conditions: BSA-A647 binding, fluorescence 635 nm, higher = more signal;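 also: score merges 667 nm emission intensity and signal-to-noise per printed compound spot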
Sequence of Albumin (Bos taurus) (P02769 whole entry, looked up): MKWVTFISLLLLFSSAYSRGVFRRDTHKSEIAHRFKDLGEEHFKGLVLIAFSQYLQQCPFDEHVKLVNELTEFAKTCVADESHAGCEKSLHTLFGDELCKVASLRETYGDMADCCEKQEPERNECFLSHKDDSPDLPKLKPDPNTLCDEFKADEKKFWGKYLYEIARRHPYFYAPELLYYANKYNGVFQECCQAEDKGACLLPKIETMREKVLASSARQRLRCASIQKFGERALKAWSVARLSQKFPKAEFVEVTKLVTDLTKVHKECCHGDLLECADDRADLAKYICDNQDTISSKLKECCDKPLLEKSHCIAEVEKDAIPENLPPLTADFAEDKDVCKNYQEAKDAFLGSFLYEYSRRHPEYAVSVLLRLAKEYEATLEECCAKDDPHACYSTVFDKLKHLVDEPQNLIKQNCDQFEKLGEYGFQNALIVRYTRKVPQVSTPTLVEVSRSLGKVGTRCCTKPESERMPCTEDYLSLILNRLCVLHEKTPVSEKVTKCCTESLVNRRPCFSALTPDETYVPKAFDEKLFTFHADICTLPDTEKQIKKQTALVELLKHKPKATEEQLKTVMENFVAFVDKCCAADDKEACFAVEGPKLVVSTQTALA

[3] = probe aXIP binding to arrayed compounds – biochemical, NeuroSMM set, 635/667 nm fluorescence, primary screen (AID 1119); conditions: small-molecule microarray, higher = more signal, called active from +8 up or from −8 down;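 also: probe is the protein aXip251-270 applied at 1 µg/mL to compound-printed slides; binding of probe to printed compounds measured as 667 nm fluorescence plus signal to noise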
[4] = probe aNOTCH3 binding on compound microarray – biochemical, small-molecule microarray, 635/667 nm fluorescence, primary screen (AID 1120); conditions: higher = more signal;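 also: probe is a biotin-tagged antibody raised against NOTCH3 rather than NOTCH3 protein; score merges spot fluorescence near 667 nm with spot signal to noise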
[5] = probe aNOTCH2 binding on compound microarray – biochemical, small-molecule microarray, 635/667 nm fluorescence, primary screen (AID 1121); conditions: higher = more signal;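 also: score merges feature fluorescence read at 667 nm with its signal to noise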
[6] = molecular target: Carbonic anhydrase 2 (Homo sapiens) (UniProt P00918); assay: compounds binding carbonic anhydrase 2 – biochemical, small-molecule microarray, Alexa647-labelled CAII, profiling panel (AID 1122); conditions: CAII-A647 binding fluorescence, higher = more signal
[7] = COS7 lysate on small-molecule microarray, probe aHis, 635 nm (AID 1123); conditions: COS7 cell lysate, fluorescence, higher = more signal;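 also: z-score combines 667nm fluorescence intensity with signal-to-noise per printed compound spot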
[8] = probe aLAP1 signal on lysate-treated microarray – cell lysate, small-molecule microarray, COS7 lysate, primary screen (AID 1124); conditions: probe aLAP1, fluorescence, higher = more signal;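 also: lysate comes from COS7 cells expressing LAP1 and is applied at 0.3 µg/mL; score merges spot fluorescence near 667 nm with signal-to-noise over triplicate slides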
Sam68 (KHDRBS1) = assay: compounds binding KHDRBS1 protein – biochemical, small-molecule microarray, 635 nm fluorescence, primary screen (AID 1125); conditions: higher = more signal;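 also: score merges 667 nm channel intensity with signal to noise over triplicate slides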
[9] = tested on: Chordin-like protein 2 (CHRDL2); assay: compounds binding chordin-like 2 – biochemical, small-molecule microarray, 635 nm fluorescence, primary screen (AID 1126); conditions: fluorescence 635 nm, higher = more signal;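 also: printed compound slides probed with Chrdl2 protein at 4 µg/mL for 1 h at 4 C; score merges 667 nm emission intensity with signal to noise over three replicate slides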
[10] = molecular target: Concanavalin-A (Canavalia ensiformis) (UniProt P02866); assay: compounds binding concanavalin A lectin – biochemical, small-molecule microarray, Alexa647 label, 635 nm, artefact control for SMM control protein annotation, primary screen (AID 1127); conditions: ConA-A647 binding fluorescence, higher = more signal;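 also: z combines 667 nm emission intensity with signal-to-noise across three replicate slides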
Sequence of Concanavalin-A (Canavalia ensiformis) (P02866 whole entry, looked up): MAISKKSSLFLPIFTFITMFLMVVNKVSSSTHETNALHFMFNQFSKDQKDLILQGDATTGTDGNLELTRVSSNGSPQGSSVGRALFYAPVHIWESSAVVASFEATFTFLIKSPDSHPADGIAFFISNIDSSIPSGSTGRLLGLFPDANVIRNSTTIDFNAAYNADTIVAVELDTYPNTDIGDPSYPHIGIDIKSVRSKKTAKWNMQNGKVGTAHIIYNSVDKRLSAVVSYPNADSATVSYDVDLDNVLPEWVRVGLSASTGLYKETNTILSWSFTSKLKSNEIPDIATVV

[11] = compounds binding Alexa647 anti-His antibody – biochemical, small-molecule microarray, 635 nm fluorescence, artefact control for SMM control protein annotation, primary screen (AID 1128); conditions: higher = more signal;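 also: score merges feature fluorescence with signal-to-noise for each printed compound spot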
[12] = tested on: Human papillomavirus type 1a E7 protein (residues 1-88); assay: HPV1a E7 small-molecule binders, primary screen, biochemical, small-molecule microarray, residues 1-88, 635 nm (AID 1129); conditions: small-molecule microarray binding, fluorescence 635 nm; higher = more signal
[13] = molecular target: Focal adhesion kinase 1 (Homo sapiens) (UniProt Q05397); assay: PTK2 protein binding on printed compound slides – biochemical, small-molecule microarray, 635/667 nm fluorescence, BSA, DTT, primary screen (AID 1130); conditions: 635 nm fluorescence, higher = more signal;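 also: composite of spot emission at 667 nm and signal to noise over triplicate slides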
Sequence of Focal adhesion kinase 1 (Homo sapiens) (Q05397 whole entry, looked up): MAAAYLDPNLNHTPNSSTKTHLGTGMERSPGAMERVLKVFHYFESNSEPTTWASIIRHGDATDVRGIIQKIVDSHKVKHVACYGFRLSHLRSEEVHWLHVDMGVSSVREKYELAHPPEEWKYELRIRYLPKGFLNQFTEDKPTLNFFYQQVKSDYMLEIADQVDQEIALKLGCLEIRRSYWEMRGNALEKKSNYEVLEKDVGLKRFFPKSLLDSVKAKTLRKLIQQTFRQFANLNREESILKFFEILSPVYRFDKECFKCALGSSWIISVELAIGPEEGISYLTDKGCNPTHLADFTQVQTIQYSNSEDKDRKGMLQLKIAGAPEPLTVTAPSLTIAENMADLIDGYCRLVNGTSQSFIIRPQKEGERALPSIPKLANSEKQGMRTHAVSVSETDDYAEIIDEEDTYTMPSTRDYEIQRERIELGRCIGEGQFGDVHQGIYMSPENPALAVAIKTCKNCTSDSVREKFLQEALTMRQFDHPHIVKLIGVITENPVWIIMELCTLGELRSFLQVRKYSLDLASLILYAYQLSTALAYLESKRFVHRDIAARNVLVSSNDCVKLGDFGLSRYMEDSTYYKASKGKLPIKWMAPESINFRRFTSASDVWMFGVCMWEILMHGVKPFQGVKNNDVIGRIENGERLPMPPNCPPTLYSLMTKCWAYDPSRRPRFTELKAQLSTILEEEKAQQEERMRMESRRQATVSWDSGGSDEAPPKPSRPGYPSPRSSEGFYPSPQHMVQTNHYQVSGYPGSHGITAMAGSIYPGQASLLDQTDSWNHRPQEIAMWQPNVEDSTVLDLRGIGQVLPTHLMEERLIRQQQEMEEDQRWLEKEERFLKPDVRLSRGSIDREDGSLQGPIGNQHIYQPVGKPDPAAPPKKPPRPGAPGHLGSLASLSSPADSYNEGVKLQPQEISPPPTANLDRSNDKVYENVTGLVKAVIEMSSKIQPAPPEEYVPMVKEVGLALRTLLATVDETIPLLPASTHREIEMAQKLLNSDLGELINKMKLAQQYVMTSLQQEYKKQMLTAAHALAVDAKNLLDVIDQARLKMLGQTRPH

[14] = tested on: Fibrinogen (Alexa647-labelled); assay: Alexa647-fibrinogen binding to printed small molecules – biochemical, small-molecule microarray, 635/667 nm fluorescence, artefact control for SMM control-protein annotation, profiling panel (AID 1131); conditions: fibrinogen-A647 binding fluorescence, higher = more signal;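 also: z-score merges 667 nm fluorescence with per-spot signal-to-noise over triplicate slides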
[15] = molecular target: Follistatin (Homo sapiens) (UniProt P19883); assay: FST protein binding to printed compounds – biochemical, small-molecule microarray, 635/667 nm fluorescence, primary screen (AID 1132); conditions: 635 nm fluorescence, higher = more signal
Sequence of Follistatin (Homo sapiens) (P19883 whole entry, looked up): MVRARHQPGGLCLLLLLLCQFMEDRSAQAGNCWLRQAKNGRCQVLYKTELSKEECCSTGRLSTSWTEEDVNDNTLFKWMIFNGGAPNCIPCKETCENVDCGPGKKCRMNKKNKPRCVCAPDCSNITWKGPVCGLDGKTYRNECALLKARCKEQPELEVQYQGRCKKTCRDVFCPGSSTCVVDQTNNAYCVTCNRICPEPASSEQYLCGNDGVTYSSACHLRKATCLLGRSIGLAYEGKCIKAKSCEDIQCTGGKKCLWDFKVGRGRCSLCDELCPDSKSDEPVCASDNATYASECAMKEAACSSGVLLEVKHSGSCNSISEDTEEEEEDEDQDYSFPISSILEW

[16] = molecular target: Fibroblast growth factor 2 (Homo sapiens) (UniProt P09038); assay: basic fibroblast growth factor binding to printed compounds – biochemical, small-molecule microarray, 635/667 nm fluorescence, primary screen (AID 1133); conditions: FGF2, fluorescence 635/667, higher = more signal
Sequence of Fibroblast growth factor 2 (Homo sapiens) (P09038 whole entry, looked up): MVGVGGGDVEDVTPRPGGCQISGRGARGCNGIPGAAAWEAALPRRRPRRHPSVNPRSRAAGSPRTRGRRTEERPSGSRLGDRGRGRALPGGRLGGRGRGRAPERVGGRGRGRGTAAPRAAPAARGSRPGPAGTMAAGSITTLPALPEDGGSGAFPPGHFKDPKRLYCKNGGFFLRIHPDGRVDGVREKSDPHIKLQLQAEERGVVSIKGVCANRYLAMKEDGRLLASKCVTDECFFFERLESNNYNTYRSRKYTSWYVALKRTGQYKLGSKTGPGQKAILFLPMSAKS

[17] = JC-1 mitochondrial potential readout, lung cancer cells – cell-based, A549, JC-1 fluorescence, basal, 24 h, 100 nL, profiling panel (AID 1138); conditions: higher = more signal;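 also: A549 lung adenocarcinoma cells under basal conditions with no added stimulus; test concentration not given here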
Lefty1 = Lefty1 protein binding to printed compounds – biochemical, small-molecule microarray, 635/667 nm fluorescence, primary screen (AID 1139); conditions: fluorescence 635/667, higher = more signal

Row | Structure (SMILES) | composite z-score [1] | composite z-score [2] | composite z-score (Albumin (Bos taurus)) | composite Z-score [3] | composite z-score [4] | composite z-score [5] | composite z-score [6] | composite z-score [7] | composite z-score [8] | composite z-score (Sam68 (KHDRBS1)) | composite z-score [9] | composite z-score [10] | composite z-score [11] | composite z-score [12] | composite z-score [13] | composite z-score [14] | composite z-score [15] | composite z-score [16] | z-score [17] | composite z-score (Lefty1)
1 | CCCNC(=O)[C@@]1(Sc2ccc(C)cc2)CC(=O)N(Cc2cc(C(F)(F)F)cc(C(F)(F)F)c2)[C@@H]1c1ccc(CO)cc1I | 0.573 | 1.68 | 0.502 | 0.414 (inactive) | -0.125 | 0.0042 | 0.883 | 0.918 | 0.349 | 0.354 | -0.605 | -0.12 | -0.187 | -0.574 | -0.101 | -0.0242 | -0.0247 | -1.22 | -0.283 | -0.487
2 | C=CCNC(=O)[C@H]1[C@@H]2C(=O)O[C@@H](c3ccccc3)[C@@H](c3ccccc3)N2[C@@H](c2ccccc2OCCO)[C@]12C(=O)N(C(=O)OCCOC)c1ccc(C#CCCO)cc12 | 1.23 | 0.985 | 0.0097 | 0.433 (inactive) | 0.142 | 0.399 | 0.417 | 1.79 | 0.665 | 1.32 | 1.18 | 1.11 | 1.34 | 1.09 | 1.02 | 0.614 | 1.42 | 1.72 | 1.7 | 0.817
3 | C=CCOC(=O)[C@H]1[C@@H]2C(=O)O[C@@H](c3ccccc3)[C@@H](c3ccccc3)N2[C@@H](c2ccc(OCCOC(=O)[C@H]3C[C@H]4C(=O)N5CCC[C@H]5C(=O)N4[C@H]3c3cccc(OCCO)c3)cc2)[C@]12C(=O)Nc1ccccc12 | 0.228 | 0.925 | -0.592 | 1.51 (inactive) | -0.0647 | -0.0424 | 0.466 | 2.31 | -0.103 | 1.31 | 1.37 | 0.96 | 1.34 | 1.16 | 0.903 | 0.47 | 1.34 | 1.57 | -0.851 | 0.628
4 | CC(C)(C)OC(=O)CC[C@]1(C(=O)NCc2ccccc2)COC(c2ccc(OCCCO)cc2)=N1 | 1.31 | 2.07 | 0.875 | 0.603 (inactive) | 0.0128 | 0.0377 | 0.673 | 2.41 | 1.49 | 1.25 | -1.45 | 0.255 | -0.518 | 1.25 | 0.444 | 0.694 | -0.0444 | -1.04 | 0.695 | -0.986
